# A selection: hits, their analogues and other compounds. The true share with any hit is near 2.7%.
# proKLK7 act: proKLK7 zymogen activators, primary screen, biochemical, fluorescence intensity; Kallikrein-7 (Homo sapiens), P49862; purified proKLK7, EDANS-DABCYL substrate fluorescence; 100% is mature enzyme control, 0% vehicle; activation, % at 7 µM; hit rate 0.9% among 370,000;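 active = activation above the mean of all tested compounds plus 3 SD, computed per campaign excluding outliers beyond control limits, cut at about 13% in these data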
# Neddyl block: inhibitors of cullin neddylation, primary screen, biochemical, TR-FRET, uHTS, NAE and Ubc12. NEDD8-conjugating enzyme Ubc12 (Homo sapiens) + NEDD8-activating enzyme E1 regulatory …. calls only at 25 µM. hit rate 0.58% among 360,000; in the data active = inhibition above about 36%
# Target sequence (P61081 whole entry, looked up): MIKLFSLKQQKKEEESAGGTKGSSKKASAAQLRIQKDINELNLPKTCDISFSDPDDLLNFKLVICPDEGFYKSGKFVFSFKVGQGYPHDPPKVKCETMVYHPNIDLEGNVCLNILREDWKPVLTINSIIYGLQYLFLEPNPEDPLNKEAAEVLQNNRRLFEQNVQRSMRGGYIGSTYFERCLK
# Target sequence (Q13564 whole entry, looked up): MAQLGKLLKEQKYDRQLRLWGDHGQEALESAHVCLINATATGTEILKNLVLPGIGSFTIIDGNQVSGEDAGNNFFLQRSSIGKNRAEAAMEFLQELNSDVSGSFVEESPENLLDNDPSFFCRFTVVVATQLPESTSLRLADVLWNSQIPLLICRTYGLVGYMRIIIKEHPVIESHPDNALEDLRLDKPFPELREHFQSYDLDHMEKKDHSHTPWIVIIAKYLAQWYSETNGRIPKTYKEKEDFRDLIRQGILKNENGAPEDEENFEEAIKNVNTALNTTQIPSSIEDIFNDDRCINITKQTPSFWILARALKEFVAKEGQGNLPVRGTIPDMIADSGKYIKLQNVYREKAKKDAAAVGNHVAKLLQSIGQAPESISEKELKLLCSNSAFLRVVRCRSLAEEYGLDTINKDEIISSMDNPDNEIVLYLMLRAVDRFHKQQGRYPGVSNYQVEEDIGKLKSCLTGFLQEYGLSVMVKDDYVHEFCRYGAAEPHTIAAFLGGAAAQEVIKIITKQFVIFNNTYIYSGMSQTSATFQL
# PfGluPho inh: PfG6PD enzyme inhibitors, primary screen, biochemical, fluorescence intensity, uHTS. PfGluPho enzyme, NADPH resazurin-diaphorase fluorescence. AID 504690, 2011. glucose-6-phosphate dehydrogenase-6-phosphogluconolactonase (Plasmodium falciparum 3D7). inhibition, % at 20 µM. hit rate 0.78% among 350,000;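 active = inhibition reaching at least a set limit at 20 µM in the primary screen, cut at about 59% in these data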;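 also: 0% = DMSO wells with substrate and 100% = DMSO wells lacking glucose-6-phosphate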
# FAS-TE inh: FAS thioesterase domain inhibitors, primary screen, biochemical, fluorescence intensity, uHTS; Fatty acid synthase (Homo sapiens), P49327; recombinant FAS-TE, OMFH fluorogenic substrate, fluorescence endpoint; inhibition, % at 15 µM; hit rate 0.67% among 360,000; AID 602261, 2012;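 active = compounds whose normalised, plate-corrected inhibition of enzyme fluorescence in the single-dose primary screen is 50% or more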;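 also: 0% = DMSO with enzyme and 100% = substrate without enzyme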
# Neddyl conf: blockade of NEDD8 conjugation to cullin – biochemical, TR-FRET, single concentration, confirmation | hit rate 13% among 1,800 | shares compounds with Neddyl block | TR-FRET cullin neddylation biochemical assay | AID 652217, 2013 | calls only at 25 µM; in the data active = inhibition above about 40%;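 also: neddylation substrate is the cullin 1 ring ligase complex with SKP2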
# The depositor's hits bear a star; i = inactive; x = no result given; + = active, no number.
SMILES,proKLK7 act,Neddyl block,PfGluPho inh,FAS-TE inh,Neddyl conf
COc1ccccc1N1CCN(C(=O)c2cc3c(s2)-c2ccccc2OC3)CC1,-5,+,10,16,i
CCCc1c(C)[nH]c2nc3ccccc3n2c1=O,-35,+,2,2,i
COc1ccccc1-n1c(SCC(=O)O)nc2c(sc(=S)n2-c2ccc(C)c(C)c2)c1=O,0,i,30,-12,x
Brc1ccc(Cn2nnc(-c3ccc(N4CCOCC4)cc3)n2)cc1,0,x,x,x,x
COc1ccccc1C(=O)NC1CCCCN(Cc2ccc(OC(F)(F)F)cc2)C1=O (stereo unspecified),0,x,x,x,x
COc1ccc(-n2cc(CNCc3cnc4ccccn34)c(-c3cccc(F)c3)n2)cc1,0,+,17,-1,x
Nc1ncc(Br)cc1N=Cc1ccccc1,4,i,89*,-3,x
Cc1ccc(Nc2cc(C)c3ccc(O)cc3n2)cc1C,-2,x,52,-4,x
CC(C)N(C(=O)[C@H]1C[C@H](CC(=O)NCCCn2ccnc2)C(=O)N2CCc3c([nH]c4cc(-c5ccco5)ccc34)[C@]12C)C(C)C,6,x,3,-15,x
COCCCN1C(=O)[C@H](CC(=O)NCc2ccc(OC)c(OC)c2)[C@]2(C(=O)OC)CCCCC=C12,0,x,x,x,x
CCCc1cc2c(=O)c(-c3ccccn3)c(C)oc2cc1O,-7,+,8,-5,i
O=C1CSc2ccc(C(=O)N3CCCC(C(=O)N4CCN(c5ccc(F)cc5)CC4)C3)cc2N1 (stereo unspecified),0,x,x,x,x
CN(C1CCCCC1)S(=O)(=O)c1ccc(S(=O)(=O)N2CCCC2)cc1,0,i,3,14,x
COC(CNC(=O)c1ccc2nc(-c3ccccc3)c(-c3ccccc3)nc2c1)OC,-8,+,-10,10,+
COC(=O)c1ccc(/C=C2\CCn3c2nc2cc(C(=O)O)ccc2c3=O)cc1,x,+,12,-2,+
Nc1nc(=S)c2[nH]cnc2[nH]1,0,i,34,-3,x
Cc1ccc(-c2c(NC(=O)c3cccc(C)c3)nc3ncccn23)cc1,6,x,x,x,x
CCOC(=O)c1ccc(-n2c(C)ccc2C)cc1,0,i,2,-6,x
O=C(c1ccccc1)N1CCN(c2ccc(N3CCOCC3)nn2)CC1,5,+,7,-8,x
CNC(=S)N/N=C/c1ccc(-c2ccc(C(=O)O)cc2)o1,12,+,1,-4,x
COc1cc(N)c(C(=O)c2nccc3cc(OC)c(OC)cc23)cc1OC,0,i,-6,-4,x
NC(=S)N/N=C\c1c2ccccc2cc2ccccc12,-3,i,11,-16,x
CCCCn1nc(C(=O)Nc2ccc(-n3cnnn3)cc2)c2ccccc2c1=O,0,+,-2,-2,i
O=c1c2c(nc3c(-c4ccccc4)c[nH]n13)CCCC2,-14,+,7,1,x
CCOc1ccc2[nH]c(=O)c(CN(CCO)Cc3nnnn3CCc3ccccc3)cc2c1,6,+,-1,-5,i
SMILES,proKLK7 act,Neddyl block,PfGluPho inh,FAS-TE inh,Neddyl conf
C(=Nn1cnnc1)c1ccc2c(c1)CCC2,0,i,1,-1,x
CCOC(=O)C(=CNc1ccc2c(c1)nnn2-c1ccc(Cl)cc1)C(=O)OCC,-2,+,-11,-10,x
CC(C)c1cc(C(=O)OCC(=O)NC2CCS(=O)(=O)C2)c(O)c(C(C)C)c1 (stereo unspecified),0,i,0,-2,x
Cc1[nH]c2ccccc2c1C(C#N)(C#N)C1C(=O)c2ccccc2C1=O,1,i,122*,18,x
Cc1cc(C)cc(C(N)=Nc2cccc(C#N)c2)c1,0,i,25,-2,x
COc1ccc(C(C)C)cc1-c1cccc2nncn12,2,+,x,-11,i
COc1cc(C)ccc1OCCOCCOc1ccc([N+](=O)[O-])cc1,0,i,14,21,x
COc1cccc2cc(-c3cn4cccc(C)c4n3)c(=O)oc12,1,+,9,-6,i
CCOC(=O)N1CCC(c2cc(=O)n3[nH]ccc3n2)CC1,2,+,17,-2,x
COCCNc1nc2ccccc2nc1NS(=O)(=O)c1ccc(C)cc1C,1,+,-3,-6,+
Cc1ccccc1N1CCN(S(=O)(=O)c2ccc3c(c2)oc(=O)n3C)CC1,0,x,x,x,x
CCN1CCN(C(=O)c2ccc3nc(-c4ccccc4)c(-c4ccccc4)nc3c2)CC1,2,+,-2,5,+
CC(C)(C)N(Cc1cn(Cc2ccccc2)nn1)S(=O)(=O)c1ccc(N2CCCCC2)cc1Br,1,x,x,x,x
COc1ccc(-c2cc(C(=O)Nc3ccccc3SC)no2)cc1OC,0,+,17,1,i
CC(C)c1ccc(S(=O)(=O)c2n[nH]n3c2nc(=O)c2ccccc23)cc1,-1,+,-14,39,i
Cc1c(-c2ccnc3cc(C(=O)O)nn23)cnn1C,8,x,16,-3,x
CCCCc1cccc2[nH]cc(C)c12,1,x,x,x,x
CC(C)CNc1oc(-c2ccccc2Cl)nc1C#N,0,+,-10,10,i
COc1ccc(Cn2cc(CN3[C@@H](CC(C)C)COc4ccc(Cl)cc4S3(=O)=O)nn2)cc1,0,x,x,x,x
CCc1ccccc1NC(=O)CNC(=O)c1cc(C2CC2)nc2c1cnn2C(C)C,0,+,-6,9,x
Cc1ccc(C(=O)Nc2ncccc2C)o1,0,i,-8,-7,x
Cc1cc2c(c(N)n1)c(=O)oc1ccccc12,1,+,-17,-2,i
Cc1cc(N/C(=N/S(=O)(=O)c2ccc(F)cc2)c2ccccc2)n(-c2ccccc2)n1,0,+,24,21,i
CCOC(=O)/C=c1\s/c(=C\c2ccc3c(c2)OCCO3)c(=O)n1CC(=O)NCC1CCCO1 (stereo unspecified),-2,+,2,-12,i
CSc1ccc(/C=C2\CCn3c2nc2cc(C(=O)O)ccc2c3=O)cc1,-3,+,9,15,+
COc1ccc(NS(=O)(=O)c2cccc(C(=O)N/N=C/c3ccc(O)cc3)c2)cc1,0,+,5,1,i
Cc1ccc(NC(=S)NNC(=O)CSc2nnc(-c3ccc(C)cc3)n2C2CCCCC2)cc1,-1,x,x,x,x

# Assay outcomes: PubChem, several laboratories
